Laboratory results: PubChem BioAssay (NCI)
The panel holds about 83,000 compounds, 20% with a hit somewhere; the sample as a whole holds those more often.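 Method: cells in 96-well plates; compound added at one concentration; 48 h incubation; percent growth measured; values under 10 scored active.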 Values without a mark were called inactive. Active and inactive are the calls of the source.

The compounds below were run on RPMI-8226 leukemia (assay: NCI-60 one-dose screen, 48 h (100 = growth as untreated, 0 = no growth, -100 = all killed)). Conditions: 10 µM unless noted.
Experimental: Growth inhibition of the RPMI-8226 human tumor cell line is measured as a screen for anti-cancer activity. Cells are grown in 96 well plates and exposed to the test compound for 48 hours. Compounds are tested at a single concentration, which is 10^-5 M for most compounds. The reported endpoint is percent growth (GI% or GIPRCNT), where numbers from 0 - 100% represent growth inhibition, and numbers from -100% - 0 represent cell death. For example, a value of 40 represents 60% growth inhibition. A value of 0 means no net growth occurred over the course of the experiment. A value of -40 indicates 40% of cells at the beginning of the experiment died by the end of the experiment. A value of -100 means all cells are dead at the end of the experiment.
NCI-60 Human Tumor Cell Lines Screen was performed using the standard one-dose NCI protocol, which is described in more detail at https://dtp.cancer.gov/discovery_development/nci-60/default.htm.
Compounds with GIPRCNT values below 10 were considered active. Activity score was based on GIPRCNT using the following formula: […]
Score is 0 for GIPRCNT values of 100 or above, 50 for GIPRCNT values of 0, and 100 for GIPRCNT values of -100.

SMILES	growth
N#C/C(=C\c1ccc(Cl)cc1Cl)C(=O)Nc1ncc(Cc2ccc(Cl)c(Cl)c2)s1	92.9%
O=C1/C(=C/c2ccc(C(F)(F)F)cc2)COc2ccc(O)c(O)c21	-13.8% (active)
CCN=C1C=CC(=C(c2ccc(N(C)C)cc2)c2ccc(N(C)C)cc2)c2ccccc21	-22.9% (active)
COc1ccc(OC)c(Nc2nnc(-c3ccc(Cl)cc3)o2)c1	90.4%
Cc1ccc(-c2csc(NC(=O)N3CCN(c4cc5c(cc4F)c(=O)c(C(=O)O)cn5C4CC4)CC3)n2)cc1	4.84% (active)
O=C1NC(=O)c2c1c1c3ccccc3[nH]c1c1oc3ccc(F)cc3c21	74.5%
Cc1cc(N2CCN(C)CC2)nc(NCc2cc(Nc3ccnc4cc(Cl)ccc34)ccc2F)n1	-29.6% (active)
Cc1[nH]c(C(=O)Nc2ccc(C(N)=O)cc2NC(C)C)c(Cl)c1Cl	87.8%
Cc1ccc(C)c2c1C(O)(C#Cc1ccccc1)c1ccccc1C2(O)C#Cc1ccccc1 (stereo not given)	18.9%
COc1ccc(/C=C/C(=O)c2ccc(NC(=O)CSc3nnc(-c4cc(-c5ccccc5)nc5ccccc45)n3-c3ccccc3)cc2)cc1	96.6%
CCN1CCN(CC(=O)Nc2nc3ccc(NCc4ccc(Br)cc4)cc3s2)CC1	41.8%
Fc1ccc2c(c1)c(-c1nc(-c3c[nH]c4ncccc34)cs1)cn2CCCN1CCOCC1	36.6%
COc1cc(-c2nc(SCCC(C)C)nc(N3CCOCC3)c2C#N)cc(OC)c1OC	90.3%
C[C@@H]1CC[C@@]2(OC1)O[C@H]1C[C@H]3[C@@H]4CC=C5C[C@@H](O[C@@H]6O[C@H](CO)[C@@H](O[C@@H]7O[C@@H](CO)[C@H](O)[C@H]7O)[C@H](O)[C@H]6O[C@@H]6O[C@@H](C)[C@H](O)[C@@H](O)[C@H]6O)CC[C@]5(C)[C@H]4CC[C@]3(C)[C@H]1[C@@H]2C	-60.1% (active)
COc1ccc2cc(-c3ccc(-c4ccc(C(=N)N)s4)s3)ccc2c1	-20.9% (active)
COc1ccc(Cn2cc(C(=O)N=Nc3c(O)[nH]c4c(Cl)cccc34)nn2)cc1	106%
CCC(CC)(N(CC(=O)O)CC(=O)O)C(CC)(CC)N(CC(=O)O)CC(=O)O	82.7%
O[C@@H](c1cc(C(F)(F)F)nc2c(C(F)(F)F)cccc12)[C@H]1CCCCN1	68.9%
COc1cccc(OC)c1Oc1c(-c2nc3ccccc3s2)c(C)nn1-c1ccccc1	57.6%
O=C1c2cccnc2C(=O)c2c1c(C(=O)OCCCN1CCCCC1)c1ccccn21	-28.3% (active)

SMILES	growth
O=c1ccc2nc(C(F)(F)F)nn(-c3ccccc3)c-2c1	45.8%
NNC(=S)N/N=C/c1ccccn1	28.9%
Cn1cc(-c2csc(-c3cn(C(=O)OC(C)(C)C)c4ccccc34)n2)c2ccnc(Cl)c21	68.7%
O=C(N/N=C/c1ccc([N+](=O)[O-])cc1)c1ccc2nc(-c3ccc(Cl)cc3)[nH]c2c1	10.8%
Cc1ccc(/C=C/C(=O)c2ccc(NC(=O)CSc3nc4c([nH]3)c(=O)n(C)c(=O)n4C)cc2)c(C)c1	52.6%
O=S(=O)(c1ccccc1)N1CCCN(c2nc(-c3ccccc3)nc3nc(-c4ccccc4)oc23)CC1	98.1%
Nc1ccc([N+](=O)[O-])cc1N=C/C=C/c1ccccc1	25.6%
Cc1c2cc[nH]c(=O)c2c(C)c2c1[nH]c1ccc(OC(=O)c3ccccc3)cc12	40.2%
Cc1c(N2CN3C[C@H](C)N4CN(c5c(C)n(C)n(-c6ccccc6)c5=O)CN5C[C@@H](C)N(C2)C3C54)c(=O)n(-c2ccccc2)n1C (stereo not given in full)	96%
O=C1NC(=C(Cl)Cl)/C(=N/S(=O)(=O)N2CCCCC2)N1	-22.7% (active)
O=C1Nc2ccccc2C2c3cccn3-c3ccccc3N12 (stereo not given)	82.6%
O=C1c2cc3c(cc2-c2c1c1ccc(Cl)cc1c(=O)n2C[C@H](O)CO)OCO3	-11.9% (active)
O=[N+]([O-])/C(=C\c1ccco1)c1ccccc1Cl	85.9%
O=C(/C=C/C12c3ccccc3C(c3ccccc31)C1C(=O)NC(=O)C12)c1ccc(F)cc1 (stereo not given)	-24% (active)
O=C(CCCCl)NNc1nccc(Nc2ccc(S(=O)(=O)Nc3ccncc3)cc2)n1	104%
O=C(Nc1ncc(Cc2ccccc2Cl)s1)c1cccs1	73.5%
COc1ccc2cc(-c3cnc4nonc4n3)ccc2c1	0.566% (active)
CCCCCCCCCCCCCCCCCCOc1ccccc1CC(=O)OCC[N+]1(C)CCOCC1	59.7%
C=C(c1ccc(C(=O)O)cn1)c1cc2c(cc1C)C(C)(C)CCC2(C)C	66.5%
COc1ccccc1NC(=O)c1ccc(/C=C/C(=O)c2nccn2C)cc1	-35% (active)
